Here are results for 109 molecules from PubChem BioAssay AID485275 (NMMLSC, 2010).

Structures are written as SMILES. The whole screen tested about 330,000 compounds, of which about 1,400 (0.42%) were called active. Many of the other results were omitted from the sample, so actives are more common in it than they were. Values without a mark were called inactive.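 The calls were made as follows: active = plate passing quality check with inhibition over a set limit, or well fluorescence over plate mean plus 4 SD; inactive = the rest.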

What is called inhibition is the relative decrease from the control value, in per cent.

This assay can be described thus: antifungal drug efflux pump blockers, triplex strains – S. cerevisiae, Nile Red, multiplex, primary screen (AID 485275).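 Also: Nile Red retained in pooled yeast measured as flow cytometry median fluorescence; 0% = buffer negative control and 100% = Enniatin B positive control; higher means more Nile Red kept so more efflux inhibition.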 Conditions: S. cerevisiae Candida pump triplex, at 10 µM, active compounds read high.
Regarding `O=C1c2ccccc2[C@@H]2C[C@@H](O)[C@H](Nc3ccccc3Cl)CCN12`, the inhibition was 0.16%.

In the case of `CC(C)N1CCC(N2CCN(Cc3cccnc3)CC2CCO)CC1` (centres undefined), the inhibition was 0.28%. On to `CCCCN(C(=O)C(CCSC)N1C(=O)c2ccccc2C1=O)c1c(N)n(CCC)c(=O)[nH]c1=O` (centres undefined), for which the inhibition is -0.17%. The same measure for `O=C(NCc1nnc(SCC(=O)N2CCCCCC2)o1)c1ccc(F)cc1`: -0.18%.

For `CC1CCN(C(=O)CCc2nnc3ccc(NCc4ccco4)nn23)CC1`, the inhibition was 0.1%.

Regarding `COc1ccc(CNc2ccc3c(c2)CCC3)cc1OC`, the inhibition was 0%. With `CCC1(CC)NC(=O)N(CC(=O)OCC(=O)NC(=O)c2ccccc2)C1=O` the figure was 0.07%. The same measure for `CC1CCCCC1NC(=O)c1cn(C)c2ccc(S(=O)(=O)N3CCOCC3)cc2c1=O` (centres undefined): -0.14%; for `COc1ccc2sc(-c3ccccc3OC)c(-c3ccc(OCCN4CCCC4)cc3)c2c1`: 198% (active). The same measure for `COc1ccc(/C=C(\C#N)c2c[nH]c3ccccc23)cc1`: 0.35%.

As to `O=C(NCc1ccncc1)C(=O)NCC1OCCN1S(=O)(=O)c1ccc(Br)cc1` (centres undefined), the inhibition was 0.06%. With `O=C(Cn1c(COc2ccccc2)nc2ccccc21)Nc1cc(Cl)c(Cl)cc1Cl` the figure was 0.72% (active); with `COc1ccccc1-c1sc2ccccc2c1-c1ccc(C(C)=O)cc1`, -0.1%; with `CCCCN1C(=O)/C(=C2/C=CC=CN2C)SC1=S`, 0.04%. With `CC(C)C(=O)N1CCN(c2nc(-c3ccccc3)c3c(c2C#N)CC(C)(C)OC3)CC1` the figure was -0.13%. With `O=C(N/N=C/C=C/c1ccccc1)C1CC1(c1ccccc1)c1ccccc1` (centres undefined) the figure was -0.21%; with `CC(C)C(=O)N1CCC2(CC1)Oc1ccc(F)cc1C(=O)C21CC(c2ccccc2)=NO1` (centres undefined), 78.3% (active). Regarding `COc1ccccc1NC(=O)C1CCCN1S(=O)(=O)c1ccc(Cl)cc1` (centres undefined), the inhibition was 0.94% (active). With `CN1CCN(S(=O)(=O)c2ccc(NC(=O)C3CCCO3)cc2)CC1` (centres undefined) the figure was -0.16%; with `COc1ccccc1CSc1ncc(-c2ccc([N+](=O)[O-])cc2)[nH]1`, 18.3% (active); with `Cc1ccc(NC(=O)c2ccc(Cl)nc2)cc1S(=O)(=O)N1CCOCC1`, 0.15%. The same measure for `Fc1cnc(N2CCOCC2)nc1NCc1ccccc1`: -0.13%; for `O=C(Nc1ccc(NC(=O)c2cccs2)cc1)c1ccc2ccccc2c1`: 1.22% (active); for `O=C(NCc1ccc2c(c1)OCO2)c1cc(F)c(F)cc1Cl`: 0.18%. With `CCOC(=O)N1CCN(S(=O)(=O)c2ccc(C(=O)Nc3ccc(F)cc3F)cc2)CC1` the figure was -0.12%; with `Cc1cc(N(C)C)cc(C)[n+]1[O-]`, -0.18%; with `COc1cccc(OC)c1C(=O)Nc1sc2c(c1C(N)=O)CCCC2`, -0.23%.

Take `O=C(c1cc(-c2ccco2)nc2ccccc12)N(Cc1nnc(-c2ccc(Cl)cc2)o1)C1CC1`: the inhibition was 0.11%. Take `CC(=O)N1CCN(CC(C)(C)NS(=O)(=O)c2ccc(C)cc2)CC1`: the inhibition was 0.16%. With `O=C(CC(=O)N/N=C\c1cccc(Cl)c1Cl)NCc1ccccc1` the figure was 0.27%; with `Nc1nnc(C2CCCC2)s1`, 0.48%; with `Cc1ccc(C(=O)Nc2ccn(C)n2)cc1`, -0.02%. The same measure for `CC1CCCC(N2CCN(C(=O)c3ccc(F)cc3)CC2)C1` (centres undefined): -0.1%; for `CN(C)S(=O)(=O)c1cc(C(=O)Nc2ccn(C)n2)c(Cl)cc1Cl`: 52.3% (active); for `COc1cc(C(=O)NCc2ccc(-n3cccc3)cc2)cc(OC)c1OC`: 0.13%. With `Cc1ccc(-n2c(C)cc(/C=N\NC(=O)CC(=O)NC(C)C)c2C)cc1` the figure was -0.13%.

For `O=C(NCCc1ccccn1)c1cc(-c2ccc(Cl)cc2)nc2ccccc12`, the inhibition was 0.18%. With `COc1ccc(N(CC(=O)NCC2CCCO2)C(=O)CCC(=O)Nc2nccs2)c(OC)c1` (centres undefined), the inhibition was 0.02%. With `COc1ccc(CCNC(=O)C(=O)NCC2OCCN2S(=O)(=O)c2ccc(F)cc2)cc1OC` (centres undefined) the figure was 0.07%. Take `Cc1ccc(C(=O)NCC(=O)OCc2nnc(-c3ccccc3)o2)cc1`: the inhibition is 0.08%.

In the case of `Cc1ccc(C(=O)O)cc1N1C(=O)CCCC1=O`, the inhibition was -0.14%.

With `CCN(CC)CC(=O)Nc1nn(-c2ccccc2)nc1C(N)=O`, the inhibition was 0.02%. With `O=S(=O)(c1ccc2c(c1)OCCO2)N1CCc2ccccc21` the figure was 0.34%; with `COc1ccccc1/C=C/C=N/n1c(-c2ccc(Cl)cc2Cl)n[nH]c1=S`, 0.42% (active); with `O=C(Nc1nccs1)c1cc(S(=O)(=O)N2CCOCC2)c(Cl)cc1Cl`, -0.05%.

As for `COc1c(C(C)C)oc2cc3oc(=O)ccc3cc12`, the inhibition was 0%. The same measure for `O=C(CSc1nnc(-c2cccnc2)n1Cc1ccco1)c1ccc(Cl)c(Cl)c1`: 0.84% (active); for `O=C(CNCc1ccc(F)cc1)Nc1ccccc1-c1ccccc1`: -0.07%. Consider `O=C(OCC(=O)c1c[nH]c2ccccc12)c1cccc(O)c1`, for which the inhibition was 0.55%. With `COc1ccc(C(=O)C2CCCN(Cc3ccc4nonc4c3)C2)c(C)c1` (centres undefined) the figure was 0.05%. Consider `C=CCNC(=O)c1sc(SC)cc1-c1ccc(Cl)cc1`, for which the inhibition was -0.08%. The same measure for `O=C(/C=C/c1c(Cl)cccc1Cl)NCc1ccccc1`: 24.9% (active). The same measure for `COc1cccc(N(CC(=O)NC2CCCC2)C(=O)Cn2nnc(-c3ccc(C)o3)n2)c1`: -0.2%.

`COCCCN1C(=O)C(=O)/C(=C(/O)c2ccc3c(c2)CC(C)O3)C1c1cccnc1` (centres undefined): the inhibition is 0.03%. With `COc1cc(NC(=O)c2ccc3c(c2)OCO3)ccc1NC(=O)c1cccs1` the figure was -0.1%.

As to `O=C(N/N=C\c1cc2c(cc1Cl)OCO2)c1ccc(Br)s1`, the inhibition is 0.06%. With `CCOc1ccc(C2/C(=C(/O)c3ccc4c(c3)CC(C)O4)C(=O)C(=O)N2CCCn2ccnc2)cc1` (centres undefined) the figure was 4.24% (active); with `COc1ccc(C2(C)NC(=O)N(CC(=O)c3ccc4c(c3)OCO4)C2=O)cc1` (centres undefined), 0.11%; with `NC(=O)c1oc2ccccc2c1NC(=O)Cc1ccccc1`, 0.32%. On to `CC1CCN(C(=O)CCNC(=O)c2ccccc2)CC1`, for which the inhibition is -0.28%. With `O=C(O)c1ccccc1-c1ccccc1C(=O)Nc1ccccc1Br` the figure was -0.16%; with `CCN(CC(=O)Nc1cccc(S(N)(=O)=O)c1)Cc1nc2ccccc2c(=O)[nH]1`, -0.01%; with `COC(=O)c1ccc2c(c1)S(=O)(=O)NC(=NCCCN1CCOCC1)S2`, 0%. With `CC(C)N(c1ccccc1)c1ncnc(NCCC(=O)O)c1[N+](=O)[O-]` the figure was 0.29%; with `CC1CCc2c(sc3c2C2=NS(=O)(=O)CCN2C=N3)C1` (centres undefined), 0.15%. `O=C(COc1ccc(Cl)cc1)Nc1ccc2c(c1)OCO2`: the inhibition was 0.16%. The same measure for `O=C(O)CCCCCCCCCC[n+]1ccccc1`: 0.3%. Regarding `CC1CCc2c(sc(NC(=O)c3ccc(Cn4cc(Br)cn4)o3)c2C(N)=O)C1` (centres undefined), the inhibition is 0.29% (active).

For `Cc1cc(C(=O)NNC(=O)c2cccc(S(=O)(=O)N3CCOCC3)c2)c2ccccc2n1`, the inhibition was 0%. With `CCCCOc1ccc(C(=O)NCC(=O)OCC(=O)c2c(N)n(C)c(=O)n(C)c2=O)cc1` the figure was 0.65% (active).

For `O=C1NC(=O)C2C1C(c1ccc([N+](=O)[O-])cc1)=NN2Cc1ccccc1` (centres undefined), the inhibition is 1.09% (active).

For the molecule `COc1ccc(NC(=O)Cn2ncn3c(cc4ccccc43)c2=O)c(OC)c1OC`, the inhibition is 0.03%.

In the case of `CC(C)c1ccc2oc(=O)cc(CN3CCN(Cc4ccccc4)CC3)c2c1`, the inhibition is -0.11%.

As to `CCc1ccc(NC(=O)Cn2ncn3c(cc4ccccc43)c2=O)cc1`, the inhibition is 0.97% (active). As to `CCCn1c2ccccc2c2cnn(CC(=O)NCCCN3CCCCC3CC)c(=O)c21` (centres undefined), the inhibition was 0.02%.

As to `CCOc1ccc(N2C(=O)CN(c3cccc4ccccc34)C2=S)cc1`, the inhibition is -0.04%. For the molecule `O=C(Cc1ccc(Br)cc1)NCCN1CCOCC1`, the inhibition was -0.17%. The same measure for `N#C/C(=C/c1ccc(N2CCCCC2)o1)C(=O)NCCc1c[nH]c2ccccc12`: -0.28%; for `CCn1cc(C(=O)N2CC(C)CC(C)C2)c(=O)c2cc(S(=O)(=O)N3CCCC3)ccc21` (centres undefined): 0.08%. The same measure for `Cc1noc(C)c1COc1ccc2ccc(=O)oc2c1`: 0.13%. With `CN1CCN(S(=O)(=O)c2ccc(NC(=S)NC(=O)C3CC3)cc2)CC1` the figure was 10.2% (active); with `O=c1c2ccccc2oc2nc(C3CCCCC3)n(Cc3ccco3)c(=O)c12`, -0.05%; with `CCOc1ccc(NC(=O)CN(C)C(=O)COc2cccc(CC)c2)cc1OCC`, 0.06%.

On to `C/C(N)=C(/C#N)C(=O)COC(=O)c1cc(-c2cccc(Br)c2)nc2ccccc12`, for which the inhibition was 37.8% (active).

For the molecule `COc1ccc(CCNS(=O)(=O)c2cn(C)nc2C)cc1`, the inhibition is -0.02%. With `CN=C(c1ccccc1)c1c(C)cccc1C` the figure was 23.6% (active); with `Cc1ccc(-c2nn(-c3ccc(F)cc3)cc2C(=O)NCC(c2cccs2)N2CCOCC2)cc1` (centres undefined), 0.02%; with `O=C(CCCN1C(=O)CSc2ncccc21)N1CCN(c2cccc(C(F)(F)F)c2)CC1`, 0.01%.

In the case of `CCCCCC(=O)NC(=S)NNC(=O)c1ccc([N+](=O)[O-])cc1`, the inhibition was 0.09%. With `CCCCC(NS(=O)(=O)c1ccc(C)cc1)C(=O)Oc1ccc2c3c(c(=O)oc2c1)CCC3` (centres undefined) the figure was 0.09%; with `Cc1ccccc1Nc1nc(-c2cccnc2)cs1`, 0.3%; with `Cc1ccc(NC(=O)CSc2nnc(COc3ccccc3C)o2)cc1`, -0.17%. The same measure for `Cc1nc2c(C(=O)NCc3ccc4c(c3)OCO4)c[nH]n2c(=O)c1Cc1ccccc1F`: 0.63% (active).

As to `Cn1nc(C(C)(C)C)c(NC(=O)c2sccc2Cl)c1C(C)(C)C`, the inhibition is 0.22%. With `O=C(OCc1ccc(Br)cc1)c1cccc(-c2nnc(-c3ccccc3)o2)c1` the figure was 0.06%; with `Cc1cccc(-n2c(N)c(C(=O)N3CCN(C)CC3)sc2=S)c1`, -0.2%. As for `CCCNC(=O)N1CCC(c2ccc3c(c2)OCO3)CC1`, the inhibition is 0.01%. For the molecule `Cc1ccccc1OCC(=O)Nc1nc(C)c(C(=O)N(C)C)s1`, the inhibition was -0.09%. With `Cc1nnc(SCC(=O)NC(=O)NC2CCCC2)n1N` the figure was 0.12%. The same measure for `CSCC(NS(=O)(=O)c1ccc(C)cc1)C(=O)O` (centres undefined): -0.01%; for `C/C(N)=C(/C#N)C(=O)COC(=O)c1cc(-c2ccc(C)cc2)nc2ccccc12`: -0.3%; for `CCOc1ccc(CCNC(=O)Nc2ccccc2)cc1OCC`: -0.23%. With `Fc1ccccc1C(c1nnnn1Cc1ccc2c(c1)OCO2)N1CCN(Cc2ccccc2)CC1` (centres undefined) the figure was -0.02%; with `O=C(NCCCCc1ccccc1)C1CC(c2ccc([N+](=O)[O-])cc2)=NO1` (centres undefined), 0.02%; with `CCOC(=O)CNC(=O)CSc1nnnn1-c1cc(C)ccc1C`, 0.92% (active).

For `CCn1c(SCC(=O)NC2CC2)nnc1-c1ccccn1`, the inhibition was -0.04%. For `O=C(COC(=O)c1ccc(N2CCCC2=O)cc1)c1ccc(OC(F)F)cc1`, the inhibition is 0.24%. The same measure for `CCCCN1C(=O)CCC(C(=O)O)C1c1ccc(OC)cc1` (centres undefined): 0.12%; for `Cc1c(C(=O)NCCN2C(=O)S/C(=C\c3cccs3)C2=O)cccc1[N+](=O)[O-]`: 0.33%.
